Screening data (PubChem)
BRCA1 expr act: increases BRCA1 expression; actives 1.1% (n = 380,000); AID 624202; Potency, µM (doses to about 46.1 µM), for the others: at the top dose activation, most hits filed as activators; MCF7-BRCA1-FFLuc reporter, luminescence, 48 h; response scale: scaled: vehicle 0%, 10 µM genistein 100%; further: nearly all actives have a fitted effect of over 80% in size
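Cells: MCF7-BRCA1-FFLuc, 2000/well. Exposure: 48 h, 37 °C, 5% CO2. Read: luminescence, 15 min post-substrate. Controls: genistein 10 microM (maximal activation), DMSO (neutral).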
Mito fusion act: mitochondrial division inhibition or fusion activation. S. cerevisiae fusion-defective mutant growth rescue, CellTiterGlo 48 h. Potency, µM (series often up to 46.1 µM), for inactives: at the top dose growth rescue (activation), actives largely listed as activators. actives 0.23% (n = 320,000); further: % of control where 0% means no effect; nearly all actives have a fitted effect of over 45% in size
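S. cerevisiae fusion-defective temperature-sensitive mutants (e.g. fzo1-1, mgm1-5) grown 48 h at 37C in YPEG (ethanol/glycerol non-fermentable) medium with 23 nl compound per well; growth rescue read as CellTiterGlo luminescence.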
B2AR arrestin: recruits beta-arrestin to the human beta2-adrenergic receptor; P07550; beta-arrestin recruitment to beta2AR, cell-based reporter; Potency, µM (titrated, usually from 46.1 µM), for the others: at the highest dose activation, most hits filed as activators; actives 0.02% (n = 330,000);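 further: 0% = DMSO controls and full agonism = EC100 isoproterenol or metaproterenol; nearly all actives have a fitted effect of over 65% in size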
ERG Ets-DNA blk: ERG Ets/DNA interaction inhibition; Potency, µM (top dose mostly 76.9 µM), for the others: at the top dose FP activity, negative = inhibition, most hits filed as inhibitors; P11308; AID 624246; fluorescence polarization, His-ERG Ets domain / labelled DNA; actives 0.028% (n = 370,000); active means well fitted inhibition curve with a large enough effect in the polarisation, with a control signal flat; inconclusive means small, poorly fitted or top-dose-only effect, or effect the other way, or a change in a side signal; inactive means no such curve, though single readings can be large or run the other way; the % refers to the polarisation;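 further: polarization taken with two DNA probes labelled with fluorescein and Texas red; % of control where 0% means no effect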
Target sequence (P11308 whole entry, looked up, the tested form may be a part): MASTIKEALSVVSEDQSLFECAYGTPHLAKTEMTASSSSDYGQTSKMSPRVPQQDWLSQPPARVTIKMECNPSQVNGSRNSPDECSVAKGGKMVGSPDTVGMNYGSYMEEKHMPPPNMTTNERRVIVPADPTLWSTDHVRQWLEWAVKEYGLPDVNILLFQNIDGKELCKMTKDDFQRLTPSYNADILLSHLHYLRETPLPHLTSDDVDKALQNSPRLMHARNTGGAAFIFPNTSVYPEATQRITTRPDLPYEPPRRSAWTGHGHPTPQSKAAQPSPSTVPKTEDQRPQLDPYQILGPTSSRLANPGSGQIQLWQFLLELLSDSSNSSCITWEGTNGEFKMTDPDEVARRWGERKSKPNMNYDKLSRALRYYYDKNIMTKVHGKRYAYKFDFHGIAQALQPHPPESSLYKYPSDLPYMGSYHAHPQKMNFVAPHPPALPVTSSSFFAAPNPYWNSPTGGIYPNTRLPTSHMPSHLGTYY
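His-tagged ERG Ets domain (1 uM in the protein solution; 300mM KCl, 50mM Tris-HCl, 1mM EDTA, 1mM DTT, pH 7.5) received compound, then a probe mix of 5 nM fluorescein-DNA and 100nM Texas-615-DNA. Fluorescence polarization was read for both dyes.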
Active calls of the source: *; ? = inconclusive; . = not tested or not shown; [ ] = dose if it differs, or a comment. This is a sample that favours compounds with a hit; in the whole collection about 1.2% have one here. Unless noted, the call rests on the fitted dose curve; in most records, active means well fitted curve in the direction sought with a large enough effect; inconclusive means small, poorly fitted or top-dose-only effect, or another doubt; inactive means no such curve, though single readings can be large; an effect the other way counts as inactive or inconclusive. Potency means the concentration at half of the fitted maximal effect.

SMILES	BRCA1 expr act	Mito fusion act	B2AR arrestin	ERG Ets-DNA blk
COc1ccc(-c2nc3sc(CCNC(=O)c4cc(OC)c(OC)c(OC)c4)c(C)n3n2)cc1	7.94µM*	.	.	-1.2%
CC(Oc1ccccc1)C(=O)Nc1nnc(S(=O)(=O)N(C)c2ccccc2)s1 (stereo not drawn)	-27.9%	12.6µM*	-0.3%	-6.8%
CC(=O)c1ccc(OCc2cc(C(=O)N3CC[C@@H]4CCCC[C@H]4C3)no2)cc1	3.16µM*	0.9%	3.2%	7.3%
CCc1ccc(NC(=O)CSc2c(C)cnc3c2c(=O)n(C)c(=O)n3C)cc1	.	.	.	4.7%
Nc1nc2ccccc2n1/N=C/c1ccc2c(c1)OCO2	5.62µM*	-4.7%	0.1%	-7.5%[15.4 µM]
NC(=Nc1ccccc1)NC(=O)c1nc(Cl)c(N)nc1N	5.62µM*	?	.	-3.8%
COc1ccc(Cc2nc3ccc(C(=O)NCc4cccc(C)n4)cc3o2)cc1OC	14.3%	.	.	.
COc1cccc(-c2nc(-c3ccc4c(c3)NC(=O)CO4)cs2)c1	10µM*	-5.3%	-0.3%	1.2%
COc1cc(/C=N/N(c2ccccc2)c2ccccc2)ccc1O	-82.5%	-26.9%	-0.8%	0.8%
O=C(NCC1CCCO1)c1ccc(COc2ccccc2)cc1 (stereo not drawn)	11.2µM*	2.6%	0.0%	17.1%
COc1ccc(-c2nc(CCNC(=O)Cc3ccc(F)cc3)cs2)cc1	.	.	.	0.9%
Cc1cccc(NC(=O)CSc2nc3c(c(=O)[nH]2)CN(Cc2ccc4c(c2)OCO4)CC3)c1C	.	.	.	-0.6%
CCOC(=O)c1nn(-c2ccc3ccccc3c2)cc1O	2.82µM*	3.6%	0.3%	-4.1%
Cc1noc(C)c1C(=O)Nc1nc2ccccc2s1	6.31µM*	8.4%	-0.4%	7.2%
COc1ccccc1/C=N/Nc1nccnc1Cl	11.2µM*	-4.6%	-0.1%	.
CCn1c(=O)cc(OCC(=O)Nc2cc(OC)c(OC)c(OC)c2)c2ccccc21	-23.6%	.	.	0.0%
Cn1c(-c2ccc(C(C)(C)C)cc2)n[nH]c1=S	20µM*	5.1%	0.2%	0.7%
COc1ccc(Cl)cc1NC(=O)CSc1nc(=O)n(Cc2ccco2)c2c1CCC2	0.0%	.	.	7.8%
CN(C)c1ccc(/C=C2\C(=O)Nc3ccccc32)cc1	?	13µM*	.	.
CCCNS(=O)(=O)c1ccc2nc(NC(=O)c3ccc(F)cc3)sc2c1	.	.	.	1.9%
CC(=O)C1CCCN(C(=O)c2ccc3oc(CCc4ccccc4)nc3c2)C1 (stereo not drawn)	0.0%	7.4%	-0.9%	-6.2%
CCCCCOc1ccc(NS(C)(=O)=O)cc1	11.2µM*	-2.0%	-0.5%	-0.6%
COc1cc(-c2noc(-c3ccc(N4CCOCC4)c([N+](=O)[O-])c3)n2)cc(OC)c1OC	6.0%	.	.	-3.3%
Nc1cccc(CCc2nc3cc4ccccc4cc3[nH]2)c1	-26.3%	20µM*	0.1%	-0.7%
CCNC(=S)Nc1ccc2c(c1)oc1ccccc12	4.47µM*	.	.	5.2%
SMILES	BRCA1 expr act	Mito fusion act	B2AR arrestin	ERG Ets-DNA blk
O=c1cc(O)cc(/C=C/c2ccc(O)c(O)c2)o1	.	16.4µM*	.	.
COc1ccccc1CC(=O)c1ccc(OCc2ccccc2)cc1	8.91µM*	9.5%	-1.0%	-16.1%
Cc1cc(F)ccc1NC(=O)c1c(C)oc2c1C1=NCCN1C=N2	.	.	.	-0.6%
C=CC1CN2CCC1CC2[C@@H](O)c1ccnc2ccc(OC)cc12 (stereo partly drawn)	-9.2%	.	.	.
Cc1c(C(=O)N2CCCC2)oc2ccc(Br)cc12	6.31µM*	-2.3%	-1.0%	4.0%
Cc1ccc(N/N=C/c2ccc3c(c2)OCCO3)cc1Cl	3.16µM*	7.6%	-0.1%	5.9%
O=C(Nc1ccc2oc(-c3cccc4ccccc34)nc2c1)c1ncn[nH]1	2.24µM*	9.6%	-0.1%	-0.9%
COc1cccc2cc(NC(=O)C3CCCCC3)c(=O)oc12	6.31µM*	-0.4%	-0.5%	-5.0%
Cc1ccc(NC(=O)NCc2ccccn2)cc1Cl	34.4%	-5.4%	-0.4%	-6.2%
COc1ccc(-c2cc(=O)oc3c(C)c(OC(C)C(C)=O)ccc23)cc1 (stereo not drawn)	-17.5%	22.4µM*	-0.6%	5.6%
O=C(CSc1nnc(-c2ccccc2)o1)N1CCCC1	82.7%	8.3%	-0.5%	-1.6%
COc1ccc2nc(SCC(=O)C(C)(C)C)[nH]c2c1	7.94µM*	3.8%	-0.7%	1.0%
N/C(=N\OC(=O)c1ccccc1F)c1ccc([N+](=O)[O-])cc1	2.82µM*	5.0%	7.6%	-1.8%
COc1ccc(C2=NN(c3ccccc3)C(c3ccc(OC)c(OC)c3)C2)cc1 (stereo not drawn)	10µM*	1.2%	0.2%	5.3%
Cc1csc2nc(-c3cccc(NC(=O)c4c(F)cccc4F)c3)cn12	17.2%	.	.	6.0%
Cc1cc(C)cc(NC(=O)N2CCc3ccccc3C2)c1	?	-4.2%	3.5%	-8.2%
COc1ccc(NC(=S)Nc2ccccn2)cc1	3.98µM*	-6.9%	?	5.3%
Cc1c(CNC(C)CCc2ccccc2)c(C(=O)O)c(C)n1Cc1ccc(F)cc1Cl (stereo not drawn)	.	.	.	-0.1%
CSc1nnc(NC(=O)c2ccc3c(c2)OCO3)s1	-28.7%	0.9%	-0.2%	16.8%
COc1cc(OC)c(C2CC(=O)N3CN(c4ccc(C)cc4)CSC3=C2C#N)cc1OC (stereo not drawn)	6.31µM*	-1.0%	-0.5%	-1.5%
CC(=O)c1cccc(OCc2cc(C(=O)NCCC3=CCCCC3)no2)c1	3.16µM*	3.5%	-1.7%	-1.2%
Cc1ccc(NC(=O)C(CC(C)C)N2Cc3ccccc3C2=O)cc1F (stereo not drawn)	.	.	.	0.7%
Clc1ccc(C[n+]2csc3ccccc32)cc1	-42.3%	11.2µM*	-1.7%	.
CN(C(=O)c1ccco1)c1nc(-c2ccc(Cl)cc2)cs1	10µM*	1.3%	0.4%	-2.8%
CCN(CC)C(=O)CSC(=Nc1ccccc1F)NC#N	11.2µM*	-6.0%	-0.3%	17.1%
SMILES	BRCA1 expr act	Mito fusion act	B2AR arrestin	ERG Ets-DNA blk
Cc1csc(SCC(=O)Nc2ccccc2)n1	-0.8%	-4.5%	0.3%	3.1%
COc1ccc(N2CCN(C(c3nnnn3CCc3ccccc3)C(C)C)CC2)cc1 (stereo not drawn)	-11.9%	?	-0.5%	-1.7%
CC(NC(=O)c1cc(COc2c(F)cccc2F)on1)c1cnn(-c2ccccc2)c1 (stereo not drawn)	7.08µM*	5.0%	-0.8%	-11.9%
O=C(COC(=O)c1ccc(C(F)(F)F)cc1)NC(=O)C1CCCCC1	0.0%	.	.	.
COc1cccc(-c2nc3ccc(C(=O)N4CCCC(O)C4)cc3o2)c1 (stereo not drawn)	3.16µM*	-3.2%	-0.6%	-2.8%
COc1ccc(C(=O)NCCn2ccc3ccccc32)c(OC)c1	7.94µM*	7.6%	-1.3%	7.9%
COc1cc(N=Nc2ccccc2C(=O)O)ccc1O	-40.8%	-17.5%	-0.2%	9.6%
COc1ccc(Cc2nc3ccc(C(=O)N4CCCC4)cc3o2)cc1	6.31µM*	2.3%	0.8%	6.2%
COc1ccc(NC(=O)c2ccc(NC(=O)c3ccncc3)cc2)cc1	3.4%	3.9%	-0.6%	20.8%
Cc1ccc(NC(=O)c2cnn(-c3ccc(C)c(C)c3)c2C2CCN(C(=O)OC(C)(C)C)CC2)c(C)c1	.	.	.	-0.1%
CCCCSCCCNC(=O)CN1C(=O)COc2ccc(S(=O)(=O)N3CCC(C)CC3)cc21	3.1%	.	.	-0.2%
